A number with no mark means an inactive call. Activity calls are given as the source filed them. No rule for the calls is given here.
Experiments:
[1] = system: Botulinum neurotoxin type F light chain protease (Clostridium botulinum); assay: Clostridium botulinum type F light chain protease inhibitors, microsphere substrate cleavage, validation (AID 588459); conditions: multiplex microsphere protease substrate cleavage assay, flow cytometry; at 10 µM; stronger effect = higher value
[2] = molecular target: Botulinum neurotoxin type A (Clostridium botulinum) (UniProt P0DPI0); assay: BoNT/A light chain protease inhibitors, biochemical, multiplex microsphere flow cytometry, validation set (AID 588460); conditions: at 10 µM, stronger effect = higher value
[3] = molecular target: Lethal factor (Bacillus anthracis) (UniProt P15917); assay: Bacillus anthracis lethal factor inhibition, microsphere flow cytometry protease assay, validation at 10 µM (AID 588461); conditions: multiplex microsphere protease cleavage assay, stronger effect = higher value

Row | Structure (SMILES) | inhibition [1] [%] | inhibition [2] [%] | inhibition [3]
1 | CC1(C)CC(CC(=O)Nc2nccs2)(c2ccccc2)CCO1 (configuration not stated) | 3.8 | 0.5 | -1.9%
2 | COc1ccc(OC)c(NC2=C(Cl)C(=O)N(Cc3ccccc3)C2=O)c1 | 0 | -2.2 | -12.4%
3 | CC(=O)C1=C(O)C(=O)N(Cc2cccnc2)C1c1ccc(C(C)C)cc1 (configuration not stated) | 3.2 | 4.3 | 7%
4 | COc1ccc(CCn2c(C)nc3c(c(=O)c4ccccc4n3C)c2=O)cc1 | 3.4 | 0.2 | 5.5%
5 | C=C(C)c1nc2cc(OC)c(OC)cc2c(=O)o1 | -7.9 | -1.3 | 0.1%
6 | CN1CCc2cccc3c2[C@@H]1Cc1ccc(O)c(O)c1-3 | – | -6.6 | -53.3%
7 | O=C(N/C(=C/C=C\c1ccccc1)C(=O)N1CCOCC1)c1ccc(Br)cc1 | 3.8 | 0.6 | -3.6%
8 | CCN(CC)CCNC(=O)c1ccc(N)cc1 | – | – | 2.4%
9 | Cc1ncc([N+](=O)[O-])n1CCO | 3 | -0.4 | -4.2%
10 | NS(=O)(=O)c1ccc(CNC(=O)c2cc(-c3ccccc3)nc3ccccc23)cc1 | 0.5 | 0.4 | -4.8%
11 | Nc1nc2c(ncn2COCCO)c(=O)[nH]1 | – | – | 0.4%
12 | CC1=C(C)C(=O)C(CCCCC#CCCCC#CCO)=C(C)C1=O | -2.1 | 0.4 | -2.3%
13 | C[C@]12CCC(=O)C=C1CC[C@@H]1[C@@H]2[C@@H](O)C[C@@]2(C)[C@H]1CC[C@]2(O)C(=O)CO | 2.1 | -1.4 | -10.2%
14 | c1ccc(Nc2ccccn2)nc1 | 2.3 | -2.1 | -4.7%
15 | CN1CCc2cccc3c2[C@H]1Cc1ccc(O)c(O)c1-3 | – | -6.5 | -33.9%
16 | O=C(O)CCNC(=O)c1ccccc1 | – | – | -7.3%
17 | Cc1ccc2[nH]c3c(c2c1)CN(C)CC3 | -2.8 | -0.7 | -15%

Row | Structure (SMILES) | inhibition [1] [%] | inhibition [2] [%] | inhibition [3]
18 | Nc1[nH]c(=O)ncc1F | 1.1 | -0.5 | 0%
19 | COc1ccc(CCN2CNc3c(c(=O)n(C)c(=O)n3C)C2)cc1OC | 22.1 | 8 | 4.8%
20 | CC(C)OC(=O)C(C)(C)Oc1ccc(C(=O)c2ccc(Cl)cc2)cc1 | – | – | -0.7%
21 | C1COC(NC(C2CC2)C2CC2)=N1 | 3 | -0.1 | -5%
22 | CC(C)(C)c1ccc(C(O)CCCN2CCC(C(O)(c3ccccc3)c3ccccc3)CC2)cc1 (configuration not stated) | – | -2.5 | -3.6%
23 | C[C@H](CS)C(=O)N1CCC[C@H]1C(=O)O | – | – | -1.8%
24 | O=C(O)c1cc2cc(F)ccc2[nH]1 | 5 | 2.4 | 4%
25 | O=C(O)c1ccccc1O | 0.4 | -0.5 | 2.3%
26 | Cc1cnc(NC(=O)C2=C(O)c3ccccc3S(=O)(=O)N2C)s1 | – | – | 1.4%
27 | CC(C(=O)O)c1cccc(C(=O)c2ccccc2)c1 (configuration not stated) | – | -1.5 | 5.8%
28 | Cc1ccc(P(=O)(CSC(=N)N)c2ccc(C)cc2)cc1 | -1.3 | -0.5 | -7.5%
29 | CCc1cccc2c1NC1(CCCC1)CC2C (configuration not stated) | – | -1.3 | 167% (active)
30 | CN(C)CCC(c1ccc(Cl)cc1)c1ccccn1 (configuration not stated) | – | -0.2 | –
31 | CCC(=O)O[C@]1(C(=O)CCl)[C@@H](C)C[C@H]2[C@@H]3CCC4=CC(=O)C=C[C@]4(C)[C@@]3(F)[C@@H](O)C[C@@]21C | -0.5 | -1.2 | -3.4%
32 | CCc1cc2c(=O)c(-c3nc(C)cs3)c(CCCC(=O)O)oc2cc1O | 1.9 | -1.9 | -3.9%
33 | COc1ccc2[nH]c(C)c(CN3CCC(C)CC3)c(=O)c2c1 | -0.8 | 0.1 | -5.9%
34 | O=C1CC2(CCCC2)CC(=O)N1CCCCN1CCN(c2ncccn2)CC1 | – | 0.2 | 6.7%

Source: PubChem BioAssay
